# Measured values: the supplement of paper PMC10037445
# Over roughly 2,900 compounds, “NF-kB SEAP reporter activity, fold change vs agonist alone” has its median near 0.99; the highest 2% begin near 2.6. The list comes from a sample in which the highest values are over-represented; it also holds similar structures and randomly drawn compounds.
# What was measured:
# [1] = tested on: RAW-Dual; assay: NF-kB SEAP reporter activity, fold change vs agonist alone; cytotoxicity flag (confluency mask): cytotoxic (confluency <70% of control); higher = enhanced NF-kB activity
# Outline: (§1)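 Cytotoxic wells were those whose IncuCyte confluency was below 70% of agonist controls in both mask sets. The cells were RAW-Dual macrophages at 50,000 cells/well in DMEM on 384-well plates, dosed with 50 nL of library stock by pin tool, stimulated with a PRR agonist 1 h later, and kept at 37 °C, 5% CO2 for 20 hours. IRF and NF-κB reporter activity, as fold change over agonist-alone wells, came from supernatant read by QuantiLuc luminescence and QuantiBlue absorbance, respectively.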
# [2] = tested on: RAW-Dual; assay: NF-kB SEAP reporter activity, fold change vs agonist alone; cytotoxicity flag (confluency mask): not cytotoxic; higher = enhanced NF-kB activity
# Outline: as §1
# [3] = tested on: RAW-Dual; assay: NF-kB SEAP reporter activity, fold change vs agonist alone; higher = enhanced NF-kB activity; details: library stock concentration (final ~1000-fold dilution): 10 mM, cytotoxicity flag (confluency mask): not cytotoxic
# Outline: as §1
# [4] = agonist: ODN 1826 (TLR9) 0.5 ug/mL
# [5] = agonist: Pam2CSK4 (TLR2/6) 0.1 ug/mL
# [6] = agonist: Pam3CSK4 (TLR2/1) 0.1 ug/mL
smiles,measurement,setting,value
CN(CCNc1ccnc2cc(Cl)ccc12)CCNc1ccnc2cc(Cl)ccc12.Cl.Cl.Cl (library stock concentration (final ~1000-fold dilution): 10 mM),NF-kB SEAP reporter activity,[1]; agonist: LPS (TLR4) 0.1 ug/mL,4.28
same,NF-kB SEAP reporter activity,[1]; [4],0.547
same,NF-kB SEAP reporter activity,[1]; [5],1.63
same,NF-kB SEAP reporter activity,[1]; [6],2.17
CCN(CCO)CCCC(C)Nc1ccnc2cc(Cl)ccc12.O=S(=O)(O)O (configuration not stated) (library stock concentration (final ~1000-fold dilution): 10 mM water),NF-kB SEAP reporter activity,[2]; agonist: LPS (TLR4) 0.1 ug/mL,1.41
same,NF-kB SEAP reporter activity,[2]; [4],0.252
same,NF-kB SEAP reporter activity,[2]; [5],0.864
same,NF-kB SEAP reporter activity,[2]; [6],0.763
Cc1cc2ncc(C(=O)NCC(C)(C)NCC(=O)N3CCCC3C#N)cn2n1 (configuration not stated),NF-kB SEAP reporter activity,[3]; agonist: Imiquimod (TLR7) […],0.977
same,NF-kB SEAP reporter activity,[3]; agonist: MPLA (TLR4) […],1.04
Cc1cc2ncc(C(=O)NCC(C)(C)NCC(=O)N3CCCC3C#N)cn2n1 (configuration not stated) (library stock concentration (final ~1000-fold dilution): 10 mM),NF-kB SEAP reporter activity,[2]; agonist: LPS (TLR4) 0.1 ug/mL,1.57
same,NF-kB SEAP reporter activity,[2]; [4],0.997
same,NF-kB SEAP reporter activity,[2]; [5],0.911
same,NF-kB SEAP reporter activity,[2]; [6],0.96
COc1ccccc1Nc1nc(-c2sc(NC(C)=O)nc2C)cs1 (library stock concentration (final ~1000-fold dilution): 10 mM),NF-kB SEAP reporter activity,[2]; agonist: LPS (TLR4) 0.1 ug/mL,0.496
same,NF-kB SEAP reporter activity,[2]; [4],0.464
same,NF-kB SEAP reporter activity,[2]; [5],0.318
same,NF-kB SEAP reporter activity,[2]; [6],0.245
COc1ccccc1Nc1nc(-c2sc(NC(C)=O)nc2C)cs1,NF-kB SEAP reporter activity,[3]; agonist: Imiquimod (TLR7) […],0.623
same,NF-kB SEAP reporter activity,[3]; agonist: MPLA (TLR4) […],0.687
CC(C)(OC1OC(CO)C(O)C(O)C1O)C1Cc2cc3ccc(=O)oc3cc2O1 (configuration not stated),NF-kB SEAP reporter activity,[3]; agonist: Imiquimod (TLR7) […],1.21
same,NF-kB SEAP reporter activity,[3]; agonist: MPLA (TLR4) […],1.19
CC(C)(OC1OC(CO)C(O)C(O)C1O)C1Cc2cc3ccc(=O)oc3cc2O1 (configuration not stated) (library stock concentration (final ~1000-fold dilution): 10 mM),NF-kB SEAP reporter activity,[2]; agonist: LPS (TLR4) 0.1 ug/mL,1.14
same,NF-kB SEAP reporter activity,[2]; [4],1.31
same,NF-kB SEAP reporter activity,[2]; [5],1.27
same,NF-kB SEAP reporter activity,[2]; [6],1.48
Cl.O=C1C2CCCCC2C(=O)N1CCCCN1CCN(c2nsc3ccccc23)CC1 (configuration not stated) (library stock concentration (final ~1000-fold dilution): 10 mM),NF-kB SEAP reporter activity,[2]; agonist: LPS (TLR4) 0.1 ug/mL,0.671
same,NF-kB SEAP reporter activity,[2]; [4],0.536
same,NF-kB SEAP reporter activity,[2]; [5],0.848
same,NF-kB SEAP reporter activity,[2]; [6],0.888
Cl.O=C1C2CCCCC2C(=O)N1CCCCN1CCN(c2nsc3ccccc23)CC1 (configuration not stated),NF-kB SEAP reporter activity,[3]; agonist: MPLA (TLR4) […],0.868
Cc1n[nH]c2ccc(-c3cncc(OCC(N)Cc4ccccc4)c3)cc12 (configuration not stated),NF-kB SEAP reporter activity,[3]; agonist: Imiquimod (TLR7) […],0.904
same,NF-kB SEAP reporter activity,[3]; agonist: MPLA (TLR4) […],0.967
Cc1n[nH]c2ccc(-c3cncc(OCC(N)Cc4ccccc4)c3)cc12 (configuration not stated) (library stock concentration (final ~1000-fold dilution): 10 mM),NF-kB SEAP reporter activity,[2]; agonist: LPS (TLR4) 0.1 ug/mL,0.198
same,NF-kB SEAP reporter activity,[2]; [4],0.962
same,NF-kB SEAP reporter activity,[2]; [5],0.447
same,NF-kB SEAP reporter activity,[2]; [6],1.01
